# Literature values as cited in PubChem BioAssay AID977611.
# The whole screen tested about 3,900 compounds, of which about 3,900 (100%) were called active. Cut-off not given; nearly all actives show Kd up to about 4200 µM. The set was probably picked from earlier hits. Some of the results follow. Where a SMILES comes first, the peptide text is derived from it. Square brackets hold non-standard residues; d marks the D form. Residues, ends and D or L forms follow the SMILES beside them. Bridges are numbered along the chain shown (N, C = ends). Peptide text beside a SMILES is read from it. [ ]: non-standard residue; d: D form. Orn(CH(NH2)2) = NC(N)NCCC[C@H](N)C(=O)O
# Assay: PubChem AID 977611
# Conditions: PDB protein-ligand complexes, literature Kd
compound,measurement,setting,value
CC(C)C[C@H](NC(=O)[C@H](CO)NC(=O)[C@H](CCCCN)NC(=O)[C@H](CCCCN)NC(=O)[C@H](CC(C)C)NC(=O)[C@H](CO[P+](O)(O)O)NC(=O)[C@H](CCCCN)NC(=O)[C@@H](NC(=O)[C@H](CCCN=C(N)N)NC(=O)[C@H](CO)NC(=O)[C@H](C)N)C(C)C)C(=O)N[C@@H](CCCN=C(N)N)C(=O)N[C@@H](CCC(N)=O)C(=O)N[C@@H](CO)C(=O)N[C@@H](Cc1ccccc1)C(=O)O,Kd,"protein: Disks large homolog 4, Dlg GK, PDB entry 3wp0",10.2 µM (active)
CC[C@H](C)[C@H](NC(=O)[C@@H](N)CC(=O)O)C(=O)N[C@@H](CC(=O)O)C(=O)N[C@H](C(=O)N[C@@H](CCSC)C(=O)NCC(=O)N[C@@H](CC(C)C)C(=O)O)C(C)C (H-DIDVMGL-OH),Kd,"protein: Rhodopsin, PDB entry 4pxf",800 µM (active)
H-AIIGLMVGGVV-OH,Kd,"protein: ponezumab Fab, PDB entry 3u0t",0.0003 µM (active)
CC(C)C[C@@H](C=O)NC(=O)[C@H](CC(C)C)NC(=O)[C@@H]1CCCN1C(=O)[C@H](CCCCN)NC(=O)[C@@H]1CCCN1C(=O)[C@H](C)NC(=O)[C@@H](NC(=O)[C@@H]1CCCN1C(=O)[C@H](CCCNC(N)N)NC(=O)[C@@H]1CCCN1C(=O)[C@@H]1CCCN1C(=O)[C@@H]1CCCN1)[C@@H](C)O (H-PPP[Orn(CH(NH2)2)]PTAPKPLL-aldehyde),Kd,"protein: Mona/GadsSH3C, PDB entry 2w10",0.17 µM (active)
CC(C)C[C@H](NC(=O)[C@@H](NC(=O)[C@@H]1CCCN1C(=O)[C@@H]1CCCN1C(=O)[C@@H]1CCCN1)[C@@H](C)O)C(=O)N1CCC[C@H]1C(=O)N[C@@H](CCCCN)C(=O)N1CCC[C@H]1C(=O)N[C@@H](C)C(=O)N[C@@H](C)C(=O)N1CCC[C@H]1C(=O)O (H-PPPTLPKPAAP-OH),Kd,"protein: Nebulette, PDB entry 4f14",12.9 µM (active)
CC(C)C[C@H](NC(=O)[C@@H]1CCCN1C(=O)[C@H](CCCNC(N)N)NC(=O)[C@@H]1CCCN1C(=O)[C@@H]1CCCN1)C(=O)N1CCC[C@H]1C(=O)N[C@H](C(=O)N[C@@H](C)C(=O)N1CCC[C@H]1C(=O)NCC(=O)N[C@@H](CO)C(=O)N[C@@H](CO)C(=O)N[C@@H](CCCCN)C(=O)N[C@H](C(=O)O)[C@@H](C)O)C(C)C (H-PP[Orn(CH(NH2)2)]PLPVAPGSSKT-OH),Kd,"protein: Fny(SH3 domain, 82 - 148), PDB entry 1azg",16 µM (active)
H-PPPLPP-OH,Kd,"protein: WW domain of Formin-binding protein 11(FBP11), PDB entry 1ywi",371 µM (active)
O=C(O)CNC(=O)[C@@H]1CCCN1C(=O)[C@@H]1CCCN1C(=O)CNC(=O)[C@@H]1CCCN1C(=O)[C@@H]1CCCN1C(=O)CNC(=O)[C@@H]1CCCN1C(=O)[C@@H]1CCCN1 (H-PPGPPGPPG-OH),Kd,"protein: PROLYL 4-HYDROXYLASE SUBUNIT ALPHA-1, PDB entry 4bt9",144 µM (active)
O=C(O)[C@@H]1CCCN1C(=O)[C@@H]1CCCN1C(=O)[C@@H]1CCCN1C(=O)[C@@H]1CCCN1C(=O)[C@@H]1CCCN1C(=O)[C@@H]1CCCN1C(=O)[C@@H]1CCCN1C(=O)[C@@H]1CCCN1C(=O)[C@@H]1CCCN1 (H-PPPPPPPPP-OH),Kd,"protein: PROLYL 4-HYDROXYLASE SUBUNIT ALPHA-1, PDB entry 4btb",9.8 µM (active)
COC(=O)c1cccc2[nH]ccc12,Kd,"protein: DNA REPAIR AND RECOMBINATION PROTEIN RADA, PDB entry 4b35",1300 µM (active)
CC1C(=O)OC2=C1C=COC2 (stereo not given),Kd,"protein: Hydrolase, alpha/beta fold family protein, PDB entry 4jym",9.05 µM (active)
C=C(C)/C=C/[C@H]1[C@@H](C)CCCC1(C)C,Kd,"protein: Cellular Retinal Binding Protein, PDB entry 4ciz",0.051 µM (active)
CC(C)C(=O)C[N+]1=C2N=C(N3CCOC[C@H]3C)CC(=O)N2CC[C@H]1C(F)(F)F,Kd,"protein: PHOSPHATIDYLINOSITOL 3-KINASE CATALYTIC SUBUNIT TYPE 3 Vsp34, PDB entry 4uwl",0.0027 µM (active)
Cn1cnc2nc(N)[nH]c(=O)c21,Kd,"protein: rRNA N-glycosidase, PDB entry 4i47",0.12 µM (active)
NCC(=O)NCC(=O)NCC(=O)N[C@@H](CO[P+](O)(O)O)C(=O)NCC(=O)NCC(=O)NCC(=O)O,Kd,"protein: 14-3-3 protein, PDB entry 1a37",0.12 µM (active)
OC[C@H]1O[C@@H](Sc2ccc3ccccc3c2)[C@H](O)[C@@H](O)[C@H]1O,Kd,"protein: PA-I GALACTOPHILIC LECTIN, PDB entry 4a6s",6.3 µM (active)
CC[C@H](C)[C@@H]1NC(=O)[C@H](CCCCN)NC(=O)[C@H](Cc2ccccc2)NC(=O)CNC(=O)[C@H](Cc2ccc(O)cc2)NC(=O)[C@H](CC(C)C)NC(=O)[C@H](CCCNC(N)N)NC(=O)[C@@H](NC(=O)CN)CSSC[C@@H](C(=O)NCC(=O)O)NC(=O)CNC(=O)[C@H](Cc2cnc[nH]2)NC1=O (H-GC[Orn(CH(NH2)2)]LYGFKIHGCG-OH; disulfide 2-12),Kd,"protein: Casein kinase II subunit alpha, PDB entry 4ib5",0.56 µM (active)
CC[C@H](C)[C@@H]1NC(=O)[C@H](Cc2cnc[nH]2)NC(=O)[C@H]([C@@H](C)CC)NC(=O)[C@H](CCCNC(N)N)NC(=O)[C@@H](N)CSSC[C@@H](C(=O)O)NC(=O)[C@H]([C@@H](C)O)NC(=O)[C@H](Cc2ccc(O)cc2)NC(=O)[C@H](Cc2ccccc2)NC(=O)[C@H](C)NC(=O)[C@H](CCCNC(N)N)NC(=O)CNC(=O)[C@@H]2CCCN2C(=O)CNC1=O,Kd,"protein: Fab mAb 447-52D Light Chain, PDB entry 4m1d",0.023 µM (active)
COc1cc2c(Nc3ccc(NC(=O)c4ccccc4)cc3)ncnc2cc1O,Kd,"protein: Bifunctional protein GlmU, PDB entry 4e1k",0.5 µM (active)
NC(N)NC[C@H]1Cc2ccccc2[C@@H]1NC(=O)C(=O)Nc1ccc(Cl)c(F)c1,Kd,"protein: HIV-1 glycoprotein, PDB entry 4i54",0.11 µM (active)
